Reference: ChEMBL document CHEMBL4513216, “Probing the Open Global Health Chemical Diversity Library for Multistage-Active Starting Points for Next-Generation Antimalarials” (ACS Infect Dis, 2020)
Among all 68,000 compounds or so, about 2,700 (4%) showed an effect of 50% or more. This is one part of a sample in which strong results are shown more often than they occur.

These molecules were tested on Plasmodium berghei (assay: Screen against P. berghei liver stage (PbLuc), transformed with Luciferase, at 2uM). Conditions: tested at 2 uM.
Format: functional, HepG2

SMILES	INHIBITION
CCCNC(=O)c1nc2c(o1)CN(C(=O)CN(C)C)C2	-31.4%
O=C(c1cscn1)N1CCC2(CN(Cc3ccncc3)C2)C1	55.66%
Cc1ccc(NC2CCCN(C3Cc4ccccc4C3)C2)nn1 (stereo not given)	3.91%
CC(=O)Nc1nc(C(=O)N2CCCC(n3ccnc3)C2)cs1 (stereo not given)	18.46%
CCOc1ccccc1N1CCN(C(=O)NCc2cc[nH]n2)CC1	56.02%
CCn1cc(CN2CCc3nc(-c4ccccn4)nc(O)c3C2)cn1	57.4%
COc1ccc(-c2ccc(C3CNCCO3)nc2)cc1 (stereo not given)	84.26%
Cc1cc(C)cc(CCC(=O)N(C)CCc2cn[nH]c2)c1	-4.26%
CN(C)c1nc2c(c(N(C)C)n1)CCN(C(=O)CN1CCC(O)CC1)C2	13.99%
Cc1noc(C(C)C)c1C(=O)N1CCC(n2cccn2)CC1	22.57%
Cn1c(C(F)(F)F)nn(CCNC(=O)CSCc2ccccc2)c1=O	-30.06%
COc1ccccc1CN1C[C@@H](F)[C@@H](OCc2nc3ncccc3[nH]2)C1	55.57%
COCC(NC1CCSCC1)c1ccnn1C (stereo not given)	27.55%
CN1CCN(S(=O)(=O)c2ccc(C(=O)N3CC[C@@H](O)C3)cc2)CC1=O	-27.61%
c1ccc(CN2C[C@H]3CC[C@@H](C2)N(Cc2nnc(C4CC4)o2)C3)cc1	-14.49%
CC(=O)N1CCN(c2cc(CCNC(=O)C(C)C)nc(C3CC3)n2)CC1	27.39%
CCc1cnc(CNC(=O)NCCCO)s1	52.85%
CCc1cc(NCCN2CCNC2=O)n2nc(C)c(C)c2n1	-35.07%
Cn1cnnc1C1CCCN(C(=O)NCc2cc[nH]n2)C1 (stereo not given)	28.65%
O=C(Cc1ccccc1)NCCNCc1cccc(O)c1	31.57%
CC(C)n1c(C2CCCN(Cc3ccnn3C)C2)nc2ccccc21 (stereo not given)	16.87%
CO[C@H]1CCN(C(=O)c2cc(C)on2)[C@H]1Cc1ccncc1	-11.88%
COc1cc(OC)c(CNC(=O)NCC(=O)N2CCCC2)c(OC)c1	-19.51%
CC(C)=CCN1C[C@@H]2CN(C(=O)c3cnccc3C)C[C@]2(C(=O)O)C1	-9.48%
C=C(C)CN1CCC(c2n[nH]c(C3CC3)n2)CC1	52.98%
CN(C)S(=O)(=O)c1ccc(-c2nc(C#N)c(NC(C)(C)C)o2)o1	1.3%
O=C(c1ccoc1)N1CCO[C@]2(CCC[C@H]2COCc2cccnc2)C1	5.85%

SMILES	INHIBITION
COc1cccc(-n2nnc(C(=O)N3CCCC(C)C3)c2C)c1 (stereo not given)	5.91%
CN(C)Cc1cnc(C2CCN(C(=O)c3ccccc3F)C2)[nH]1 (stereo not given)	-17.01%
Cc1cccc(CNc2nnc(C(C)C)o2)c1	3.62%
CC(C)n1cc(-n2cc3nc(N4CCOCC4)[nH]cc-3c2=O)cn1	53.22%
COc1cccc(OCC2CCCN(C(=O)Cc3cccc(O)c3)C2)c1 (stereo not given)	79.21%
CC[C@@H](Cn1ncc2ccccc2c1=O)NC(=O)c1cnccn1	-10.89%
CCN1CC[C@@]2(C(=O)N3CCOCC3)CCN(C(=O)NC)CC[C@@H]12	19.42%
Cc1cc(C)n(-c2ccc(N3CCC4(CC3)OCC(C)O4)nc2)n1 (stereo not given)	-11.55%
Fc1ccc(CNCc2nnc3n2CC(C(F)(F)F)CC3)cc1 (stereo not given)	0.85%
CN1CC(C(=O)NCCc2ccc(F)c(Br)c2)CC1=O (stereo not given)	-5.13%
COc1ccc(C)cc1CN1CCCC1c1noc(C2CC2)n1 (stereo not given)	-14.17%
CC1(C)CN(C(=O)c2ncc(F)cc2F)CCC1(O)CN1CCOCC1 (stereo not given)	31.97%
O=C(NCCN1CCOCC1)NCc1ncc(-c2ccccc2)o1	24.89%
CCc1nnc(SCC(=O)N2CCc3[nH]nc(C4CCC4)c3C2)o1	66.4%
COCC(NC(=O)c1cnn(C)c1)c1cccc(C(F)(F)F)c1 (stereo not given)	31.38%
O=C1NCCN(Cc2ccccc2)C1CC(=O)N1CCc2n[nH]cc2C1 (stereo not given)	50.32%
CC(=O)N1CCS(=O)(=O)[C@@H]2CCN(S(=O)(=O)CC(C)C)CC[C@@H]21	-12.76%
O=C(c1cccc(C2CCNC2)c1)N1CCC(c2ccncc2)CC1 (stereo not given)	-0.41%
O=C(Nc1cc(C(F)(F)F)c[nH]c1=O)c1ccco1	56.67%
c1ccc2oc(N3CCC(c4nncn4C4CC4)CC3)nc2c1	15.02%
CC(C)C(NC(=O)c1ccc(Cl)cc1Cl)C(=O)Nc1ccn(C)n1 (stereo not given)	42.76%
CC(c1ccc(-c2cnc(N)nc2)cc1)N1CCOCC1 (stereo not given)	41.78%
COc1cc(N2CCC3(CCCN3Cc3cnn(C)c3)CC2)ncn1	30.09%
C=C(C)COc1cccc(CN(CC)Cc2noc(C)n2)c1	36.28%
Cc1ccc(C(=O)NS(=O)(=O)c2cccc3cnccc23)c(=O)[nH]1	-14.17%
CC(C)CCN(C(=O)c1cc2c([nH]c1=O)CCCC2=O)C1CC1	0.12%
COCCN1CCCC1c1ccnc(-c2ccccc2)n1 (stereo not given)	14.3%

SMILES	INHIBITION
COc1ncccc1C1CC(=O)NCc2nc3ccccn3c21 (stereo not given)	29.41%
CNc1nc2c(s1)C(=O)CN(C(=O)NCc1ccccc1)C2	16.51%
Cc1nc(NC(=O)c2ccc(-n3ncc(C#N)c3N)cc2)sc1C	78.98%
Cc1[nH]c2ccc(CNc3cc(C(=O)NC(C)C)ccn3)cc2c1C	15.46%
Cc1cnn(C2CCCN(C(=O)c3ccc4c(c3)CCC4)C2)c1 (stereo not given)	56.02%
O=C(NC1CCCC1)c1ccc(C2CCCNC2)nc1 (stereo not given)	12%
O=C(Nc1ncn(CC(=O)N2CCCCCC2)n1)C1CCCC1	35.23%
CC(C)n1cnnc1CN(C)Cc1ccoc1	33.78%
CCN1C[C@H]2C3(CCN(C(=O)NC(C)C)CC3)CC[C@@]2(C(=O)NC)C1	45.36%
CCc1nc(-c2ccc(NC(=O)N3CCCC3)cc2)no1	-75.24%
Cc1ccc(CN(CCCn2ccnc2)Cc2cccs2)s1	32.53%
CC(=O)N1C[C@@H](F)[C@@H](OCc2nc3ccc(C#N)cc3[nH]2)C1	36.99%
O=C(c1ccccn1)N1C[C@@H]2OCC(=O)N(CC3CCCCC3)[C@@H]2C1	56.16%
O=C(c1ncoc1C1CC1)N1CCCN(CCCc2ccccc2)CC1	26.3%
O=C(NCc1cccnc1)N1CCC2(CC(=O)N(c3ccsc3)C2)C1 (stereo not given)	13.92%
CC(O)CN1CCC(CNCc2ccc(C(N)=O)cc2)CC1 (stereo not given)	-63.41%
O=C1COC2(CCN(Cc3cccnc3)CC2)CN1	11.87%
Cc1cc(C[C@@H]2COC[C@@H]2NC(=O)CN2CCCC2)on1	-56.02%
CCc1noc(C2CCCCN2C(=O)c2ccc3c(c2)OCO3)n1 (stereo not given)	25.67%
Cc1ccc(C(=O)N2CC3(CCCCC3)c3cc(C(=O)O)ccc32)cn1	-46.89%
CC(C)C(=O)NC1COC2(CCN(C(=O)c3cccnc3)CC2)C1 (stereo not given)	9.53%
c1cc(CNCC2OCCc3cn(CC4CCOCC4)nc32)ccn1 (stereo not given)	-66.93%
CCC[C@@H]1CN(Cc2ccc(C(F)(F)F)nc2)C[C@H]1C(=O)O	21.97%
Cc1oncc1C(=O)N1CCc2ncnc(-c3cnn(C)c3)c2CC1	33.74%
CSCCC(NC(N)=O)C(=O)NCc1cnn(-c2ccccc2)c1 (stereo not given)	-12.03%
COCCc1noc(CN2CCCC(Cn3nc(C)nc3C)C2)n1 (stereo not given)	30.91%
CS(=O)(=O)c1cccc(C(N)c2ccc(F)cc2)c1 (stereo not given)	-19.35%

SMILES	INHIBITION
O=C1C[C@H]2[C@@H](CCN2C(=O)Cc2ccccc2)N1Cc1cccnc1	30.4%
N#Cc1cccc(CNC(=O)NC2CCN(CC(F)F)CC2)c1	67.51%
Cn1nc2c(cc1=O)CN(Cc1nc(C(C)(C)C)no1)CC2	12.91%
CCS(=O)(=O)N1C[C@@H](c2nnc(C)o2)C[C@H]2OCC[C@H]21	11.87%
Cc1nc(CC(=O)N2CCCC2Cn2cccn2)cs1 (stereo not given)	34.53%
CCn1cnnc1C1CCN(C(=O)c2ccoc2C)CC1	70.27%
CC(=O)N1CCN(C(=O)c2[nH]nnc2Nc2ccccc2F)CC1	-66.39%
O=C(CC1CCCC1)NCCNCc1cccc2c1OCCO2	30.57%
Cc1ccc(CN(Cc2ccccn2)C(=O)CCC2CCCN(C)C2)s1 (stereo not given)	50.59%
COc1ccc(C(=O)Nc2cc(CC(C)C)nn2C)cc1	19.35%
CCN1CC(C(=O)NCc2noc(Cc3ccccc3)n2)CCC1=O (stereo not given)	-17.86%
CCCC1C=CCN1C(=O)c1cc(COc2ccc3c(c2)OCO3)[nH]n1 (stereo not given)	5.15%
CCN(c1ccc(C(=O)N2CCC(C)CC2)cc1)S(=O)(=O)CC	9.63%
Cc1cncc(C2CCCN(C(=O)c3cnco3)C2)n1 (stereo not given)	-10.44%
O=C(NC1CCCCC1)NC1CCCc2c1cnn2CCO (stereo not given)	-39.36%
CCN(C(=O)NCc1cccnc1N(C)C)C(C)c1cccnc1 (stereo not given)	57.75%
Cc1ccc(F)cc1C(=O)OCC1CCCN1C(N)=O (stereo not given)	5.48%
COCc1ccc(C(=O)N2CCOCC2c2ccc(C)o2)cc1 (stereo not given)	62.13%
NC(=O)NCCC(=O)N1CCC(c2cc(Cc3ccccc3)n[nH]2)CC1	42.27%
CN(Cc1ccsc1)C(=O)c1n[nH]c(N)c1-c1ccccc1	8.75%
CN(c1ccc(C(N)=O)nn1)C1CCC1	-35.26%
O=C([C@@H]1COC[C@H]2CN(C3CCOCC3)C[C@H]21)N1CCCCO1	59.77%
Cc1nccc(CNC(=O)N2CCN(Cc3ccccc3)C[C@H]2C)n1	58.93%
COc1ccnc(N2CCN(Cc3ncc(C(C)(C)C)o3)CC2)n1	2.67%
